Experimental findings from the supplement of paper PMC6805474 are described below.

The subject of experiment [1] is Schistosoma mansoni schistosomula (LE). The experiment is described as follows: XTT viability relative to DMSO control; higher = more viable (less active). Conditions: 72 h; 10 µM. As for the experimental part: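 XTT/PMS was then added for a further 24 h (72 h total) and A450 was read. % viability = (sample - heat-killed control)/(DMSO control - heat-killed control) x 100, from duplicate wells in two independent experiments.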
In general terms: Tetrazolium dyes change colour on reduction, which living cells bring about.

Experiment [2] deals with Schistosoma mansoni schistosomula (NMRI). The experiment is described as follows: phenotypic severity score (0-4); higher = more antischistosomal effect, active = 2 or more. Conditions: 10 µM.
Experiment [3] has as its system Schistosoma mansoni schistosomula (Liberian). The experiment is described as follows: drug effect (1 - score/DMSO control score) (fraction); higher = more antischistosomal effect, active = 0.5 or more; extreme values may be limits of the assay. Conditions: 10 µM. An outline of the steps:
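Liberian-strain Schistosoma mansoni schistosomula, mechanically transformed from cercariae and pre-incubated at least 12 h, were exposed in duplicate (50 per well, flat-bottom 96-well plates) to 10 µM compound in Medium 199 with 5% FCS at 37 °C, 5% CO2, with 0.1% DMSO control wells. Wells were scored visually (10×) at 24, 48 and 72 h on a quarter-point scale from 3 (normal) to 0 (dead). Drug effect was derived from the mean test-well score relative to the mean DMSO-control score. Negative values were set to zero, and plates were valid only if control wells averaged at least 2.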
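For phenotypic severity score (0-4) in this document: visual microscopic scoring of shape, motility and density changes versus 0.5% DMSO solvent controls, one point per descriptor, degeneracy or death scored 4, mean of duplicate wells.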

`Cc1ccc(NC(=O)c2nc[nH]c2C(=O)Nc2nc3ccccc3[nH]2)c(C)c1`: the XTT viability in experiment [1] is 50.8%. Moreover, the phenotypic severity score in experiment [2] (24 h) is 3 (active); in experiment [2] (48 h), 4 (active); in experiment [2] (72 h), 4 (active). Also, the drug effect is 0.273 (inactive) in experiment [3] (24 h), 0.4 (inactive) in experiment [3] (48 h) and 0.278 (inactive) in experiment [3] (72 h).
With `Cc1nn2c(O)c3c(nc2c1-c1ccc(F)cc1)CCCC3`, the XTT viability in experiment [1] came to 113%. In addition, the phenotypic severity score in experiment [2] (24 h), in experiment [2] (48 h) and in experiment [2] (72 h) was 0 (inactive) each time. In addition, the drug effect in experiment [3] (24 h) was 0.409 (inactive); in experiment [3] (48 h), 0.45 (inactive); in experiment [3] (72 h), 0.509 (active).
Consider `CCn1cnc2c(Nc3cc(F)cc(F)c3)nc(C#N)nc21`, for which, in experiment [1], the XTT viability is 97.7%. Further, the phenotypic severity score in experiment [2] (24 h), in experiment [2] (48 h) and in experiment [2] (72 h) was 4 (active) in each case. Moreover, the drug effect in experiment [3] (24 h) was 0.351 (inactive); in experiment [3] (48 h), 0.889 (active); in experiment [3] (72 h), 0.75 (active).
Consider `Nc1ncc(Br)cc1-c1nc2cc(Cl)cnc2[nH]1`, for which, in experiment [1], the XTT viability is 131%. Further, the phenotypic severity score in experiment [2] (24 h), in experiment [2] (48 h) and in experiment [2] (72 h) was 0 (inactive) throughout. Also, the values for the drug effect in experiment [3] (24 h), in experiment [3] (48 h) and in experiment [3] (72 h) were 0.1 (inactive), 0.111 (inactive) and 0.188 (inactive), respectively.
For the molecule `Cc1nc(-c2cccc(NCc3ccccc3)c2)[nH]c1C`, in experiment [1], the XTT viability amounted to 104%. Further, the phenotypic severity score in experiment [2] (24 h), in experiment [2] (48 h) and in experiment [2] (72 h) was 0 (inactive) throughout. Besides, the drug effect in experiment [3] (24 h) is 0.1 (inactive); in experiment [3] (48 h), 0.111 (inactive); in experiment [3] (72 h) it was 0.25 (inactive).
`Cc1cc(Nc2ccc(C(F)(F)F)cc2)n2ccnc2n1`: in experiment [1], the XTT viability was 71.7%. Also, the phenotypic severity score in experiment [2] (24 h), in experiment [2] (48 h) and in experiment [2] (72 h) was 0 (inactive) throughout. Further, the drug effect in experiment [3] (24 h) is 0.0909 (inactive); in experiment [3] (48 h), 0.15 (inactive); in experiment [3] (72 h) it was 0.158 (inactive).
As for `O=C(NCc1ccco1)N1CCN(Cc2ccc(Cl)s2)CC1`, in experiment [1], the XTT viability came to 93.6%. Moreover, the phenotypic severity score in experiment [2] (24 h), in experiment [2] (48 h) and in experiment [2] (72 h) was 0 (inactive) each time. Moreover, the drug effect in experiment [3] (24 h) is 0.136 (inactive); in experiment [3] (48 h) it was 0.3 (inactive); in experiment [3] (72 h) it was 0.345 (inactive).
Take `Cc1ccc2[nH]c3c(NCCN(C)C)ncnc3c2c1`: the XTT viability in experiment [1] was 72.5%. Also, the phenotypic severity score was 1 (inactive) in experiment [2] (24 h), 0 (inactive) in experiment [2] (48 h) and 1 (inactive) in experiment [2] (72 h). In addition, the drug effect in experiment [3] (24 h) was 0.25 (inactive); in experiment [3] (48 h), 0.222 (inactive); in experiment [3] (72 h), 0.333 (inactive).
On to `COC(=O)c1cccc2oc(-c3cccc(OC)c3NC(=O)c3cc(-c4ccccc4)on3)nc12`, for which the XTT viability in experiment [1] worked out at 88.1%. Moreover, the phenotypic severity score in experiment [2] (24 h), in experiment [2] (48 h) and in experiment [2] (72 h) was 0 (inactive) in each case. Also, the values for the drug effect in experiment [3] (24 h), in experiment [3] (48 h) and in experiment [3] (72 h) were 0.351 (inactive), 0.333 (inactive) and 0.312 (inactive), respectively.
As to `Cc1ccc(S(=O)(=O)N2CCN(C(=O)c3cc(-c4ccccc4)[nH]n3)CC2)cc1`, the XTT viability in experiment [1] turned out to be 82.6%. For the same molecule, the phenotypic severity score in experiment [2] (24 h) was 2 (active); in experiment [2] (48 h), 2 (active); in experiment [2] (72 h), 1 (inactive). Also, the drug effect in experiment [3] (24 h) was 0.455 (inactive); in experiment [3] (48 h) it was 0.75 (active); in experiment [3] (72 h) it was 0.836 (active).
As to `Cc1nnc(NC(=O)c2cn(-c3ccccc3)nc2-c2ccccc2C)o1`, the XTT viability in experiment [1] came to 56.8%. For the same molecule, the phenotypic severity score in experiment [2] (24 h), in experiment [2] (48 h) and in experiment [2] (72 h) was 1 (inactive) in each case. In addition, the drug effect is < 0 (inactive) in experiment [3] (24 h), 0.0811 (inactive) in experiment [3] (48 h) and 0.111 (inactive) in experiment [3] (72 h).
For the molecule `Clc1cccc(CO[C@H]2CCc3ccccc3[C@@H]2n2ccnn2)c1`, the XTT viability in experiment [1] was found to be 80.7%. In addition, the values for the phenotypic severity score in experiment [2] (24 h), in experiment [2] (48 h) and in experiment [2] (72 h) were 3 (active), 4 (active) and 4 (active), respectively. Further, the drug effect in experiment [3] (24 h) was < 0 (inactive); in experiment [3] (48 h), 0.1 (inactive); in experiment [3] (72 h) it was 0.158 (inactive).
With `CC[C@@H]([C@H](C)O)n1ncn(-c2ccc(N3CCN(c4ccc(OC[C@@H]5CO[C@@](Cn6cncn6)(c6ccc(F)cc6F)C5)cc4)CC3)cc2)c1=O`, the XTT viability in experiment [1] is 88.8%. In addition, the phenotypic severity score in experiment [2] (24 h) is 3 (active); in experiment [2] (48 h), 4 (active); in experiment [2] (72 h), 4 (active). The drug effect in experiment [3] (24 h) was 0.2 (inactive); in experiment [3] (48 h), 0.243 (inactive); in experiment [3] (72 h), 0.556 (active).
Regarding `FC(F)(F)c1cccc(-c2nc3c(NCc4ccncc4)nccc3[nH]2)c1`, the XTT viability in experiment [1] is 90.7%. Besides, the phenotypic severity score in experiment [2] (24 h), in experiment [2] (48 h) and in experiment [2] (72 h) was 0 (inactive) in each case. The results for the drug effect in experiment [3] (24 h), in experiment [3] (48 h) and in experiment [3] (72 h) were 0.15 (inactive), 0.0811 (inactive) and 0.152 (inactive), respectively.
Consider `Clc1ccc(CN2CCN(C3=NCCN3)CC2)cc1Cl`, for which, in experiment [1], the XTT viability amounted to 81.9%. The phenotypic severity score in experiment [2] (24 h) was 1 (inactive); in experiment [2] (48 h) it was 0 (inactive); in experiment [2] (72 h), 0 (inactive). For the same molecule, the figures for the drug effect in experiment [3] (24 h), in experiment [3] (48 h) and in experiment [3] (72 h) were 0.1 (inactive), 0.0556 (inactive) and 0.125 (inactive), respectively.
For the molecule `N=C(N)c1ccc(OCCCCCOc2ccc(C(=N)N)cc2)cc1`, the XTT viability in experiment [1] came out at 81.9%. For the same molecule, the phenotypic severity score in experiment [2] (24 h), in experiment [2] (48 h) and in experiment [2] (72 h) was 0 (inactive) in each case. Besides, the drug effect in experiment [3] (24 h), in experiment [3] (48 h) and in experiment [3] (72 h) was < 0 (inactive) throughout.
Consider `COc1ccc(-c2nn(C(C)C)c3ncnc(N)c23)cc1OC`, for which the XTT viability in experiment [1] was 95.2%. The phenotypic severity score in experiment [2] (24 h), in experiment [2] (48 h) and in experiment [2] (72 h) was 0 (inactive) each time. Besides, the drug effect in experiment [3] (24 h) is 0.05 (inactive); in experiment [3] (48 h), 0.0556 (inactive); in experiment [3] (72 h) it was 0.0556 (inactive).
As to `CCCCc1ccc(C(=O)Nc2nccc3ccccc23)nc1`, the XTT viability in experiment [1] amounted to 94.2%. For the same molecule, the phenotypic severity score in experiment [2] (24 h) is 1 (inactive); in experiment [2] (48 h), 0 (inactive); in experiment [2] (72 h) it was 1 (inactive). In addition, the drug effect in experiment [3] (24 h) is 0.1 (inactive); in experiment [3] (48 h), 0.167 (inactive); in experiment [3] (72 h) it was 0.188 (inactive).
For `CS(=O)(=O)Cc1nc2ccccc2oc1=O`, the XTT viability in experiment [1] was 355%. Moreover, the phenotypic severity score in experiment [2] (24 h), in experiment [2] (48 h) and in experiment [2] (72 h) was 0 (inactive) in each case. Besides, the drug effect in experiment [3] (24 h) is 0.182 (inactive); in experiment [3] (48 h), 0.45 (inactive); in experiment [3] (72 h), 0.455 (inactive).
